# Measurements from PubChem BioAssay (NCI).
# About 83,000 compounds went through this panel and 20% of them were active in at least one assay; those are over-represented in the sample as a whole.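 Negative percent growth values reflect cell death: -40 means 40% of the cells present at the start died, and -100 means all died.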 A number with no mark means an inactive call. Active and inactive are the calls of the source. How the source made its calls: active means growth percent below 10; inactive means the rest.
# Experiments:
# Assay in all cases: NCI-60 one-dose screen, 48 h (100 = growth as untreated, 0 = no growth, -100 = all killed)
# Details in all cases: 10 µM unless noted
# HCT-15 colon = tested on: HCT-15 colon
# HT29 colon = tested on: HT29 colon
# SNB-75 CNS = tested on: SNB-75 CNS
# SNB-19 CNS = tested on: SNB-19 CNS
# U251 CNS = tested on: U251 CNS
# PC-3 prostate = tested on: PC-3 prostate
# SK-MEL-5 melanoma = tested on: SK-MEL-5 melanoma
# UACC-62 melanoma = tested on: UACC-62 melanoma
# LOX IMVI melanoma = tested on: LOX IMVI melanoma
# SK-MEL-28 melanoma = tested on: SK-MEL-28 melanoma
SMILES,growth (HCT-15 colon),growth (HT29 colon),growth (SNB-75 CNS),growth (SNB-19 CNS),growth (U251 CNS),growth (PC-3 prostate),growth (SK-MEL-5 melanoma),growth (UACC-62 melanoma),growth (LOX IMVI melanoma),growth (SK-MEL-28 melanoma)
O=C(CCCCCCN1CC(=O)N2[C@@H](c3ccccc3Br)c3[nH]c4ccccc4c3C[C@H]2C1=O)NO,90.2%,37.2%,21.8%,55.4%,44.7%,56%,30%,21.6%,-60.4% (active),31.6%
Cc1ccc(-c2cc3nc(C(Cl)Cl)nc(-c4ccc(S(=O)(=O)N(C)C)cc4)n3n2)cc1,74.9%,66.5%,108%,89.4%,83.8%,91.7%,91.5%,88.9%,45.7%,99.5%
COC(=O)c1cccc(NC2=C(Cl)C(=O)C(C)=C(C)C2=O)c1,112%,105%,60.7%,87%,102%,71.9%,95.6%,85.5%,69%,110%
O=S(=O)(NCCCNc1nccc(-c2[nH]c(-c3ccccc3)nc2-c2ccc(F)c(O)c2)n1)c1ccccc1,101%,98.1%,79.5%,110%,114%,88.2%,59.9%,19.6%,83.7%,33.8%
Brc1ccc(-c2cc(-c3ccc4c(c3)OCCO4)n[nH]2)s1,19.2%,11.1%,7.95% (active),42.6%,27.8%,50%,12.1%,49.5%,41.7%,57.8%
O=S(=O)(NCCCNc1nccc(-c2[nH]c(-c3ccccc3)nc2-c2ccc(F)c(O)c2)n1)c1ccc(C(F)(F)F)cc1,38.1%,94.9%,-0.845% (active),43.2%,33.5%,40.8%,-0.786% (active),2.32% (active),46.3%,30.1%
COc1ccc(/C(=N\N=C(N)N)c2ccc(Cl)cc2)cc1OC,77.3%,54.9%,46.2%,72.9%,72.4%,44%,93%,80.2%,58.3%,96.5%
COc1cc2cc(Oc3ccc(NC(=O)Nc4ccc(F)c(C(F)(F)F)c4)cc3)c(C)nc2cc1OCCN(C)C,29.2%,66.5%,98.8%,99.8%,100%,92%,90.9%,106%,54%,81%
C#C[C@]1(O)CC[C@H]2[C@@H]3CC=C4c5sc(N6CCN(C)CC6)nc5CC[C@]4(C)[C@H]3CC[C@@]21C,8.12% (active),5.26% (active),75.2%,63.3%,21.8%,22.4%,38.5%,51.2%,25.6%,31%
C/C(=C(\c1ccc(O)cc1)c1ccc(OCCN2CCCCCC2)cc1)c1ccc(Cl)cc1,-88.7% (active),-72.8% (active),-77.9% (active),-20.6% (active),-81.1% (active),-69.9% (active),-96% (active),-85.1% (active),-95.4% (active),-84.1% (active)
CCOP(=O)(OCC)OC[C@]12CCC(C)(C)CC1C1=CC[C@@H]3[C@@]4(C)CCCNC(C)(C)[C@@H]4CC[C@@]3(C)[C@]1(C)CC2 (stereo not given in full),44.3%,42%,93.6%,87%,56.3%,51.3%,80.7%,90.5%,25.3%,101%
CSc1ccc(C(=NNS(=O)(=O)c2ccc(C)cc2)c2ccc(Cl)cc2)cc1,101%,99.8%,85.4%,105%,103%,86.4%,99.3%,90.1%,106%,102%
O=C(CCCCCCN1CC(=O)N2[C@@H](c3cccs3)c3[nH]c4ccccc4c3C[C@H]2C1=O)NO,96.1%,78.9%,73%,78.1%,76.5%,86.2%,74.8%,5.39% (active),68.4%,70.2%
CC1=C(C)C(=O)C(Nc2cccc(C(F)(F)F)c2)=C(Br)C1=O,82.7%,106%,62.2%,91.1%,87.4%,71%,81.3%,80.8%,6.64% (active),105%
CN1c2ccccc2Sc2cc(/C=N/Nc3ccnc4cc(Cl)ccc34)ccc21,50.2%,76.5%,104%,94.8%,80.7%,88.6%,94.7%,101%,47.7%,103%
O=C1C(SCc2ccccc2)=C(Cl)CN1c1ccc(Cl)cc1,88.6%,84.5%,103%,96.9%,86.3%,107%,99.3%,93.5%,5.82% (active),88.1%
C#CCN(C)CCCOc1ccc(NC(=O)CCCCCCCCC(=O)NO)cc1Cl,75%,67.8%,63.4%,77.3%,64.3%,73.9%,54.9%,40.6%,4.6% (active),77%
NS(=O)(=O)c1ccc(CCn2c(-c3ccc(C(=O)O)cc3)nc(-c3ccccc3)c2-c2ccccc2)cc1,94.5%,106%,86.1%,102%,110%,93.5%,99.1%,94.2%,102%,102%
O=C1[C@@H]2Cc3c([nH]c4ccccc34)[C@H](c3ccc(Cl)cc3)N2C(=O)CN1C1CCN(Cc2ccccc2)CC1,35%,25%,43.8%,66%,56.5%,38.8%,62.3%,75.4%,20.7%,77.8%
CCc1cc(OC(=O)N2CCC(N3CCCCC3)CC2)ccc1Nc1cc(-c2ccc(-n3cccn3)cc2)[nH]n1,-44.6% (active),-19.3% (active),97.3%,69.2%,55.8%,74.1%,60.2%,89.5%,-92% (active),-60.7% (active)
O=C(COc1ccc(/C=C2\C(=O)Nc3ccc(Cl)cc32)cc1)Nc1ccc(Cl)cc1,42.1%,55.8%,78.9%,78.2%,5.92% (active),41.7%,78%,27.8%,1.2% (active),78.6%
COc1cc(OC)cc(-c2cc(-c3c[nH]c4ccccc34)nc(-c3c[nH]c4ccccc34)c2C#N)c1,102%,108%,87.6%,96.6%,100%,93.6%,98.5%,93.6%,82.7%,101%
COc1ccc(-c2cc(-c3ccc(N(C)C)cc3)n3c(n2)nc2ccccc23)cc1,50.7%,54.1%,95.2%,67.2%,40.5%,28.1%,3.05% (active),48.2%,66.3%,77%
O=C(CSc1nc2ccccc2c(=O)n1-c1ccccc1)N/N=C/c1ccc(Oc2ccc(Cl)cc2)cc1,60.8%,59.1%,60.1%,33.2%,15.2%,58.7%,71.2%,66.6%,14%,62.4%
COc1ccccc1/C=C/C(=O)c1nnn(-c2ccc(F)cc2)c1C,22.9%,4.8% (active),40.6%,63.2%,36.3%,68.9%,79.3%,59.4%,2.13% (active),75.2%
